Autofluor counter: flagged as autofluorescent in microsphere protease counterscreen. hit rate 3.1% among 360,000. fluorescence intensity (concentration not given with the values). compound autofluorescence counterscreen, microsphere flow cytometry; stronger effect = higher value. AID 624483; in the data active = fluorescence intensity above about 16000; inconclusive = no clear call, values can overlap the other calls
SARS 3CLpro inh: SARS-CoV 3CLpro protease inhibitors, primary screen, biochemical, quenched FRET. AID 1706, 2009. inhibition, % at 6 µM. hit rate 0.14% among 290,000. Replicase polyprotein 1ab (Severe acute respiratory syndrome coronavirus), P0C6X7. recombinant SARS-CoV 3CLpro, quenched FRET peptide cleavage; in the data active = inhibition above about 12%
BoNT-A LC inh2: BoNT/A light chain protease inhibitors, primary screen, biochemical, flow cytometry, MLPCN library; Botulinum neurotoxin type A light chain protease (Clostridium botulinum A str. ATCC 3502); multiplex microsphere protease substrate cleavage; inhibition, % at 10 µM; hit rate 0.17% among 360,000; AID 588499, 2011; also: plate controls were buffer without enzyme for full effect and enzyme alone for no effect
BoNT F protease: BoNT/F light chain protease inhibitors, primary screen, biochemical, flow cytometry, MLPCN library; Botulinum neurotoxin type F light chain protease (Clostridium botulinum); Multiplex microsphere protease cleavage assay; inhibition, % at 10 µM; AID 588497, 2011; hit rate 0.22% among 360,000; in the data active = inhibition above about 35%, passing the limit was not always enough; inconclusive = no clear call, values can overlap the other calls; also: plate controls were buffer without enzyme for full effect and enzyme alone for no effect
Anthrax LF prot: Bacillus anthracis LF protease inhibitors, primary screen, biochemical, multiplex microsphere, MLPCN library. AID 588501, 2011. Lethal factor (Bacillus anthracis), P15917. hit rate 0.12% among 360,000. multiplex microsphere protease cleavage assay. inhibition, % at 10 µM; also: plate controls were buffer without enzyme for full effect and enzyme alone for no effect
Target sequence (P15917 whole entry, looked up): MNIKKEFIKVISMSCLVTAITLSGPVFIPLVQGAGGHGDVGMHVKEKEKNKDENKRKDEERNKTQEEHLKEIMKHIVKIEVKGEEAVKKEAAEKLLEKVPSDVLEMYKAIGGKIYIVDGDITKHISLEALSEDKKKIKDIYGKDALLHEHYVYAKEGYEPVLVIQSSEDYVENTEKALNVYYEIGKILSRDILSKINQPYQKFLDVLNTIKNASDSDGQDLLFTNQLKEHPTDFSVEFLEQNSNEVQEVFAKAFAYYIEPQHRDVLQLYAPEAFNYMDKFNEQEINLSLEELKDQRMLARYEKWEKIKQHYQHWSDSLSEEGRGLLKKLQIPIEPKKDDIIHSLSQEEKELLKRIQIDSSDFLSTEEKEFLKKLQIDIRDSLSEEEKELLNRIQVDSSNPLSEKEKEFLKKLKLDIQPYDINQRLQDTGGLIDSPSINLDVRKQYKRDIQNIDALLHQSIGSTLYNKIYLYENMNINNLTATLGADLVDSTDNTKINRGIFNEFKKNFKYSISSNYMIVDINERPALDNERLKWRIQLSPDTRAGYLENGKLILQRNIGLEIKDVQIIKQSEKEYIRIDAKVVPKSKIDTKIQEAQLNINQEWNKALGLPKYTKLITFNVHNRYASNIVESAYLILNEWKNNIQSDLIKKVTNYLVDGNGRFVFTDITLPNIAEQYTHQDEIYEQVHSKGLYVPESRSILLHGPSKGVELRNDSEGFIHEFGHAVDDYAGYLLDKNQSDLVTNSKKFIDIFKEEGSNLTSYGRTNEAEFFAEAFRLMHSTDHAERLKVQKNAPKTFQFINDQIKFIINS
BJeLR viability: MLPCN primary cell-based screen for lethality selective to Ras in HRASV12 cells; hit rate 0.17% among 300,000; inhibition, % (concentration not given with the values); BJeLR (HRASV12) viability, CellTiter-Glo ATP luminescence, 48 h; in the data active = inhibition above about 50%; inconclusive = no clear call, values can overlap the other calls
Numbers without * were called inactive; u = inconclusive; x = no result given. The list is not random: actives were taken first. Their share in the collection is about 3.6%. Rule as the data show it, unless noted: active = inhibition above about 30%; inconclusive = no clear call, values can overlap the other calls; inactive = below that.

SMILES	Autofluor counter	SARS 3CLpro inh	BoNT-A LC inh2	BoNT F protease	Anthrax LF prot	BJeLR viability
Cc1ccc(S(=O)(=O)N2CCCCC2)cc1NC(=O)COC(=O)c1cccn1C	7899	x	4	2	-3	x
COc1cc2cc(C(c3nnnn3C(C)(C)C)N3CCc4ccccc4C3)c(=O)[nH]c2cc1OC (configuration not stated)	6554	3	2	-1	-1	-2
CCN=C1S/C(=C\c2sccc2C)C(=O)N1CC	2171	5	1	-4	-1	1
Cc1cc(C)n(C(=O)c2c([N+](=O)[O-])cnn2C)n1	9482	-7	1	-2	3	3
CCOc1ccccc1NC(=O)CC1NCCNC1=O (configuration not stated)	18163*	-1	4	7	-14	-3
CC1(C)CC(=O)c2c(O)cc(OCc3ccc([N+](=O)[O-])cc3)cc2O1	24979*	3	u	-3	-2	1
CCOc1c(Cl)cc(C(=O)NCCN2CCCCC2)cc1Cl	22799*	-1	4	4	2	4
CCOc1ccc(NC(=O)c2nnn(CC(=O)Nc3ccccc3OC)c2N)cc1	4588	-1	1	36*	0	-4
Cc1ccc(NC(=O)Cn2cccc2)cc1Cl	9675	3	0	-2	-2	-4
Nc1c(S(=O)(=O)c2cccs2)c2nc3ccccc3nc2n1CC1CCCO1 (configuration not stated)	22380*	-1	3	4	1	x
CCS(=O)(=O)Nc1ccc(C2=NN(C(=O)c3ccco3)C(c3ccc(C)cc3)C2)cc1 (configuration not stated)	16946*	2	u	-2	-13	-9
CCOC(=O)c1[nH]c(COC(=O)CCOc2ccccc2OC)c(C(=O)OCC)c1C	23144*	3	u	-5	-1	-4
Cc1ccc(C(=O)O/N=C2\CCSc3ccc(C)cc32)cc1	19396*	3	u	0	-5	6
O=C(CSc1nc2ccccc2c(=O)n1NC(=O)c1ccccc1)c1ccc(Cl)cc1	19026*	4	u	5	-1	7
COc1ccc(S(=O)(=O)NCc2cccs2)cc1	21782*	7	0	-1	2	-3
CCOc1ccc(CCNC(=O)CS(=O)Cc2nc(-c3ccccc3C)oc2C)cc1OCC (configuration not stated)	20576*	-2	-49	-98	-18	-1
c1coc(Cn2c(SCc3nc4ccccc4[nH]3)nnc2-c2cccs2)c1	18667*	-4	2	3	1	10
CCn1c(SCC(=O)Nc2ccc(C(C)=O)cc2)nc2nc3c(cc2c1=O)CCCC3	23239*	-5	u	1	-5	-1
COc1ccc(OCC(=O)Nc2ccc(N3CCN(Cc4ccccc4F)CC3)cc2)cc1	3188	-1	-1	-14	-9	6
O=C(CCNC(=O)N1CC(=O)Nc2ccccc21)Nc1ccc(F)c(Cl)c1	5021	-4	0	3	-1	7
CCOC(=O)c1c(CN2CCCCC2C)oc2ccc(OC)cc12 (configuration not stated)	22711*	-4	-2	-3	-1	14
c1ccc2c(c1)nc1n2C2(N3CCOCC3)CCCC2C1N1CCOCC1 (configuration not stated)	20620*	x	-1	-4	-2	x
O=C1CCC(=O)N1CC(=O)N1CCCc2ccccc21	3081	-6	0	7	-2	-4
O=C(NCc1ccccn1)c1ccccc1Cl	23233*	-6	u	0	-3	2
O=C(NCc1ccc2c(c1)OCO2)c1cccc(Cl)c1	4708	-7	0	15	-1	5
COC(=O)c1cnn(-c2ccc(F)cc2F)c1/C=N/NC(=S)NC(C)(C)C	3848	-3	-4	u	52*	-10
CCOC(=O)c1[nH]c2ccc(Cl)cc2c1NC(=O)c1nonc1C	23712*	4	-2	-2	-1	1
COc1ccc(C2C(C(=O)c3cccs3)=C(O)C(=O)N2c2nnc(C)s2)cc1OC (configuration not stated)	7571	-1	2	5	7	-6
CCCCn1c(SCC(=O)Nc2nnc(CC)s2)nc2ccccc2c1=O	22336*	-4	u	1	0	-12
Cc1ccc(-c2n[nH]c(=S)c3ccccc23)cc1S(=O)(=O)NCC1CCCO1 (configuration not stated)	6307	-1	1	-3	1	0

Screening results: PubChem BioAssay, several laboratories
